PubChem BioAssay
Several values for one entry are separate records, joined by “and”; a condition that tells them apart may be missing. Equal values may be shown once. Records with an inconclusive call do not appear. Activity calls are given as the source filed them. Unless noted, how the calls were made is not given here. Non-standard residues stand in square brackets, D forms with d. Residues, ends and D or L forms follow the SMILES beside them. pGlu = O=C1CC[C@@H](C(=O)O)N1; Thz = O=C(O)[C@@H]1CSCN1

Legend:
[1] = circadian clock period modulators, cell-based, LOPAC library, luminescence reporter (AID 2774); settings: circadian reporter cells, at 7 µM, actives lie on both sides;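 further: values are relative to mean of DMSO wells on each plate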
[2] = test system: Hepatitis C virus NS3 helicase; test: HCV NS3 helicase inhibitors, primary screen, biochemical, fluorescence polarization, LOPAC1280 library (AID 687035; in the data active means inhibition above about 37%); settings: Purified HCV NS3 helicase, Cy5-dT15 ssDNA binding fluorescence polarization; stronger effect = higher value; concentration not given here
[3] = Cy5 fluorescence quenching or enhancement artefacts, artefact control for HCV NS3 helicase inhibitor project, biochemical, LOPAC1280 (AID 687037); settings: Cy5-DNA-NS3h complex fluorescence interference counterscreen
[4] = test system: Neuropilin-2 / VEGF-C interaction (human); test: inhibitors of NRP2–VEGF-C binding, biochemical, microplate binding format, z-score (AID 743281); settings: microplate NRP2/VEGF-C binding assay; stronger effect = lower value
[5] = differential killing of epithelial or mesenchymal cells, primary screen, imaging, PC-3E GFP, TEM4-18 mCherry, co-culture (AID 1345086;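 active means compounds killing one labelled cell type while sparing the other, by normalised counts and ratio limits, not self-fluorescent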;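 on all read-outs here: cells exposed to compound for 72 h before imaging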;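 on red/green cell ratio (normalised): normalised mesenchymal count divided by normalised epithelial count so high means epithelial killing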); settings: imaging cell counts, at 1 µM; for red/green cell ratio (normalised): actives lie on both sides, counts scaled to control wells, 1 = unselective
[6] = test system: Aerobactin synthetase IucA (Klebsiella pneumoniae); test: IucA aerobactin synthetase inhibitors, biochemical, Tocris library, absorbance (AID 1345561); settings: purified IucA enzyme assay, absorbance (OD) read-out; stronger effect = lower value;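 tested at 8 µM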;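 further: 100% = enzyme without compound and 0% = no enzyme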
[7] = growth inhibition of DIPG glioma cells, dose response, cell-based, SU-DIPG-IV, MIPE4.0, CellTiter-Glo, qHTS (AID 1347063; cut-off not given, nearly all actives have AC50 up to about 30 µM;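 further: compound exposure lasted 48 hours before the viability readout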); settings: SU-DIPG-IV viability, CellTiter-Glo ATP luminescence
[8] = SU-DIPG-VI glioma cell viability, MIPE4.0 library, CellTiter-Glo luminescence, qHTS (AID 1347066; cut-off not given, nearly all actives have AC50 up to about 30 µM;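 further: cells exposed to compound for 48 hours before readout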); settings: CellTiter-Glo ATP luminescence
[9] = phospholipid biosynthesis inhibitors in animal cells, primary screen, cell-based, LOPAC library, screen 4 (AID 1347384); settings: phospholipid biosynthesis inhibition screen, at 10 µM
[10] = biological target: NAD(+) hydrolase SARM1 (Homo sapiens) (UniProt Q6SZW1); test: SARM1 TIR NADase inhibitors, cell lysate, NAD-Glo luminescence (AID 1508614;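 active means compound whose remaining NAD level is above about 45 nM, limit read from the data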); settings: SAM-TIR HEK293T lysate NADase, at 1 µM, stronger effect = higher value
Sequence of NAD(+) hydrolase SARM1 (Homo sapiens) (Q6SZW1 whole entry, looked up, the tested form may be a part): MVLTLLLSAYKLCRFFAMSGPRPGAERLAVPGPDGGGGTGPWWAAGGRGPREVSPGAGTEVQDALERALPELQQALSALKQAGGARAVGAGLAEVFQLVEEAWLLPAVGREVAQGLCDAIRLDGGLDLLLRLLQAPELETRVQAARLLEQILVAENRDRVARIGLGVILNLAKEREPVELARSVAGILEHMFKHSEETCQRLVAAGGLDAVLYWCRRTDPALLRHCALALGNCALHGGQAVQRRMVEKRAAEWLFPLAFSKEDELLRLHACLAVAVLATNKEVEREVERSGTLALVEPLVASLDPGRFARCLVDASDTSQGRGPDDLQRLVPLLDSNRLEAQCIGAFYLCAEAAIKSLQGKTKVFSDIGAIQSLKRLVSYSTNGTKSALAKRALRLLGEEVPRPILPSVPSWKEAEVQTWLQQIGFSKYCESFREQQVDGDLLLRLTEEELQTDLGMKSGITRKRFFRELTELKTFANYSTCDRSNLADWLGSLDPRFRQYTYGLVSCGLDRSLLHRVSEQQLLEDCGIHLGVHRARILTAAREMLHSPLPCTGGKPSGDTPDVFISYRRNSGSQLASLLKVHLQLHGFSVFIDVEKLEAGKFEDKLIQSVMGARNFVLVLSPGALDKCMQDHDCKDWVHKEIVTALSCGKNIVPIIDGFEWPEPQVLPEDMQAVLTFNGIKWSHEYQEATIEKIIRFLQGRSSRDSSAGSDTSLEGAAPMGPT

[11] = biological target: Mitogen-activated protein kinase 7 (Homo sapiens) (UniProt Q13164); test: ERK5 transactivation activators in reporter cells, primary screen, cell-based, HTS (AID 1508626;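 active means luciferase signal above three times the same-plate solvent-only control wells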;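 further: luciferase driven by Gal4-ERK5 fusion binding five Gal4 sites before minimal TATA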); settings: HeLa Gal4-ERK5 transactivation, 18 h, at 5 µM, stronger effect = higher value
Sequence of Mitogen-activated protein kinase 7 (Homo sapiens) (Q13164 whole entry, looked up, the tested form may be a part): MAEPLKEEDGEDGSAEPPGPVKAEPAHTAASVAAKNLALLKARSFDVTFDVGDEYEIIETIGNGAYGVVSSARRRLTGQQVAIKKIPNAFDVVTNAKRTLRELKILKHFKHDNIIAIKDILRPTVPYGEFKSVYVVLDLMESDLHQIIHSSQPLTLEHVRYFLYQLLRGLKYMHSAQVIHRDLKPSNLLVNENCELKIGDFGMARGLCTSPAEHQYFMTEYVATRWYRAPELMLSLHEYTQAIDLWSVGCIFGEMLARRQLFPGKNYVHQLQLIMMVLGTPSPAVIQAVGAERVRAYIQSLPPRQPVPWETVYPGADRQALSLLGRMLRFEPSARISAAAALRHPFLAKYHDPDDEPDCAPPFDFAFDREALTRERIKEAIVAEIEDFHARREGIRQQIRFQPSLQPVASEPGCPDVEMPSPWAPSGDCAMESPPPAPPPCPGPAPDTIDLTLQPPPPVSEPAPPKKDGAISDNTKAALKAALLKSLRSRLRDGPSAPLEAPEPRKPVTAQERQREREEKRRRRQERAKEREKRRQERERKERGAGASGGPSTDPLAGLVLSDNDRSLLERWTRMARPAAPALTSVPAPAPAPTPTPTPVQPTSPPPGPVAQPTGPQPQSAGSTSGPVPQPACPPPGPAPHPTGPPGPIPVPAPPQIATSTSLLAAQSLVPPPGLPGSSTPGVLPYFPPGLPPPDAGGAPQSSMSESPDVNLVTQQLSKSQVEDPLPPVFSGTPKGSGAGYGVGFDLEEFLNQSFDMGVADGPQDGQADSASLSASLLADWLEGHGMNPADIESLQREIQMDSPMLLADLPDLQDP

[12] = growth inhibition of DIPG glioma cells, dose response, cell-based, SU-DIPG-XIII, MIPE4.0, CellTiter-Glo, qHTS (AID 1347061; cut-off not given, nearly all actives have AC50 up to about 37 µM;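 further: cells exposed to compound for 48 hours before readout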); settings: SU-DIPG-XIII viability, CellTiter-Glo ATP luminescence
[13] = growth inhibition of DIPG glioma cells, dose response, cell-based, JHH-DIPG-1, MIPE4.0, CellTiter-Glo, qHTS (AID 1347062; cut-off not given, nearly all actives have AC50 up to about 27 µM); settings: JHH-DIPG-1 viability, CellTiter-Glo ATP luminescence
[14] = viability loss in pontine glioma line – cell-based, SU-DIPG-XXV, MIPE5.0, CellTiter-Glo, qHTS, dose response (AID 1347065; cut-off not given, nearly all actives have AC50 up to about 26 µM;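 further: cells exposed to compound for 48 hours before ATP readout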); settings: CellTiter-Glo ATP luminescence
[15] = modifiers of HSF1 nuclear foci, imaging, Selleck Cancer Library (AID 1347162; in the data active means plate-normalised HSF1 focus index below about 0.46); settings: human cells, at 10 µM; SSMD: measured here: HSF1 foci SSMD mean; cell count: measured here: cell number; plate-normalised HSF1 focus index: stronger effect = lower value
[16] = growth inhibition of DIPG glioma cells, dose response, cell-based, SU-DIPG-XVII, MIPE5.0, CellTiter-Glo, qHTS (AID 1347060; cut-off not given, nearly all actives have AC50 up to about 26 µM;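 on AC50: cells exposed to compound for 48 hours before viability readout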); settings: SU-DIPG-XVII viability, CellTiter-Glo ATP luminescence
[17] = growth inhibition of DIPG glioma cells, dose response, cell-based, SU-DIPG-XIII, MIPE5.0, CellTiter-Glo, qHTS (AID 1347064; cut-off not given, nearly all actives have AC50 up to about 23 µM); settings: SU-DIPG-XIII viability, CellTiter-Glo ATP luminescence
[18] = JHH-DIPG-1 glioma cell viability, MIPE5.0 library, CellTiter-Glo luminescence, qHTS (AID 1347067; cut-off not given, nearly all actives have AC50 up to about 26 µM;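 further: cells exposed to compound for 48 hours before readout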); settings: JHH-DIPG-1 glioma viability, CellTiter-Glo ATP luminescence
[19] = SU-DIPG-XXV glioma cell viability, MIPE5.0 library, qHTS (AID 1347068; cut-off not given, nearly all actives have IC50 up to about 30 µM)
[20] = measured here: epithelial PC-3E GFP cell survival
[21] = measured here: mesenchymal TEM4-18 mCherry cell survival

CN(C)CCCC1(c2ccc(F)cc2)OCc2cc(C#N)ccc21 (stereo not given)
1.31: normalised cell number [5, 21]
inactive: period change [1] -0.06 h | inhibition [2] -4% | fluorescence ratio (interference) [3] 1 | z-score [4] 0.0126 | red/green cell ratio (normalised) [5] 1.17 | remaining activity [6] 108% | outcome [7] | outcome [8] | outcome [9] | remaining NAD [10] 10 nM | luciferase signal [11] 68 AU
1.12: normalised cell number [5, 20]

CNCC[C@H](Oc1cccc2ccccc12)c1cccs1
active: AC50 [12] 1.32 µM
inactive: z-score [4] 0.369 and 0.383 | red/green cell ratio (normalised) [5] 0.93 | outcome [8] | remaining NAD [10] 10 nM | luciferase signal [11] 36 AU
1.07: normalised cell number [5, 20]
1: normalised cell number [5, 21]

CN(C)CCOc1ccc(/C(=C(/CCCl)c2ccccc2)c2ccccc2)cc1
-11.1: SSMD [15]
1.04: normalised cell number [5, 21]
active: AC50 [14] 20.9 µM
3260: cell count [15]
1.07: normalised cell number [5, 20]
inactive: z-score [4] -0.537 | red/green cell ratio (normalised) [5] 0.97 | outcome [12] | outcome [13] | outcome [8] | plate-normalised HSF1 focus index [15] 0.417 | remaining NAD [10] 10 nM

Cc1cccc(CCN2CCC(C(=O)c3ccc(NS(C)(=O)=O)cc3)CC2)n1
inactive: z-score [4] -0.668 | remaining activity [6] 104%

CN1[C@@H]2CCC[C@H]1CC(NC(=O)c1nn(C)c3ccccc13)C2 (stereo not given in full)
inactive: z-score [4] 1.21 | outcome [16] | outcome [12] | outcome [13] | outcome [17] | outcome [14] | outcome [8] | outcome [18] | outcome [19] | remaining NAD [10] 10 nM

COc1ccc(C[C@H](C)NC[C@@H](O)c2ccc(O)c(NC=O)c2)cc1
inactive: z-score [4] -0.584 | remaining activity [6] 116%

CCN(CC)CC#CCOC(=O)C(O)(c1ccccc1)C1CCCCC1 (stereo not given)
inactive: period change [1] -0.025 h | inhibition [2] -3% | fluorescence ratio (interference) [3] 0.9 | red/green cell ratio (normalised) [5] 1.02 | outcome [12] | outcome [13] | outcome [7] | outcome [8] | outcome [9] | remaining NAD [10] 10 nM | luciferase signal [11] 68 AU
1.13: normalised cell number [5, 20]
1.14: normalised cell number [5, 21]

CC(C)NCC(O)c1ccc(NS(C)(=O)=O)cc1 (stereo not given)
0.97: normalised cell number [5, 21]
1.21: normalised cell number [5, 20]
inactive: period change [1] -0.07 h | inhibition [2] -2% | fluorescence ratio (interference) [3] 1 | z-score [4] -0.291 | red/green cell ratio (normalised) [5] 0.8 | remaining activity [6] 91.3% | outcome [16] | outcome [13] | outcome [7] | outcome [17] | outcome [14] | outcome [8] | outcome [18] | outcome [19] | outcome [9] | remaining NAD [10] 10 nM

O=C1CC[C@@H](C(=O)N2CSC[C@H]2C(=O)O)N1 ([pGlu]-[Thz]-OH)
0.97: normalised cell number [5, 20]
inactive: z-score [4] -0.307 | red/green cell ratio (normalised) [5] 0.96 | remaining NAD [10] 10 nM
0.93: normalised cell number [5, 21]

Cc1cnc(C(=O)NCCc2ccc(S(=O)(=O)NC(=O)NC3CCCCC3)cc2)cn1
0.87: normalised cell number [5, 20]
0.93: normalised cell number [5, 21]
inactive: period change [1] 0.035 h | inhibition [2] -1% | fluorescence ratio (interference) [3] 1 | red/green cell ratio (normalised) [5] 1.07 | outcome [13] | outcome [17] | outcome [14] | outcome [8] | outcome [18] | outcome [19] | outcome [9] | remaining NAD [10] 10 nM

CC(CCCCC(=O)Nc1ccc(C(F)(F)F)cc1)NCCc1cnc[nH]1 (stereo not given)
inactive: z-score [4] -0.258 | remaining activity [6] 92.5%

CN1CC(=O)N2[C@H](c3ccc4c(c3)OCO4)c3[nH]c4ccccc4c3C[C@@H]2C1=O
1.08: normalised cell number [5, 20]
inactive: z-score [4] 1.08 | red/green cell ratio (normalised) [5] 1 | outcome [16] | outcome [12] | outcome [13] | outcome [7] | outcome [17] | outcome [14] | outcome [8] | outcome [18] | outcome [19] | remaining NAD [10] 10 nM | luciferase signal [11] 40 AU
1.07: normalised cell number [5, 21]

C/C(=C\C(=O)OCCCCCCCCC(=O)O)C[C@@H]1OC[C@H](C[C@@H]2O[C@H]2[C@@H](C)[C@H](C)O)[C@@H](O)[C@H]1O
inactive: red/green cell ratio (normalised) [5] 1 | remaining NAD [10] 10 nM | luciferase signal [11] 48 AU
1.08: normalised cell number [5, 20] | normalised cell number [5, 21]

CNCC[C@@H](Oc1ccccc1C)c1ccccc1
inactive: z-score [4] 0.0903 | remaining activity [6] 96.2% | remaining NAD [10] 10 nM | luciferase signal [11] 64 AU

Cc1cc2c(s1)Nc1ccccc1N=C2N1CCN(C)CC1
inactive: outcome [4] | outcome [16] | outcome [12] | outcome [13] | outcome [17] | outcome [14] | outcome [8] | outcome [19] | outcome [9] | remaining NAD [10] 10 nM | luciferase signal [11] 136 AU
active: AC50 [18] 1.18 µM

CC(=O)NC[C@H]1CN(c2ccc(N3CCOCC3)c(F)c2)C(=O)O1
inactive: z-score [4] 0.877 | outcome [16] | outcome [12] | outcome [13] | outcome [7] | outcome [17] | outcome [14] | outcome [8] | outcome [18] | outcome [19] | outcome [9] | remaining NAD [10] 10 nM

CC(C)(S)C(N)C(=O)O (stereo not given)
1: normalised cell number [5, 20]
inactive: red/green cell ratio (normalised) [5] 0.95
0.96: normalised cell number [5, 21]

CC(Cc1ccc(O)c(O)c1)(NN)C(=O)O (stereo not given)
inactive: red/green cell ratio (normalised) [5] 1.18 | outcome [16] | outcome [12] | outcome [13] | outcome [7] | outcome [17] | outcome [14] | outcome [8] | outcome [18]
1.1: normalised cell number [5, 20]
1.3: normalised cell number [5, 21]

Cc1c(C(=O)NN2CCCCC2)nn(-c2ccc(Cl)cc2Cl)c1-c1ccc(I)cc1
inactive: z-score [4] 0.177 | remaining activity [6] 112%

COc1c(N2C[C@@H]3CCCN[C@@H]3C2)c(F)cc2c(=O)c(C(=O)O)cn(C3CC3)c12
0.89: normalised cell number [5, 20]
0.99: normalised cell number [5, 21]
inactive: z-score [4] -1.5 | red/green cell ratio (normalised) [5] 1.11 | outcome [12] | outcome [13] | outcome [7] | outcome [17] | outcome [14] | outcome [18] | outcome [19] | remaining NAD [10] 10 nM | luciferase signal [11] 64 AU

C[C@H]1O[C@H](O[C@H]2[C@H](O)[C@@H](O)[C@@H](O[C@H]3[C@H](O)[C@@H](O)C(O)O[C@@H]3CO)O[C@@H]2CO)[C@H](O)[C@@H](O)[C@@H]1N[C@H]1C=C(CO)[C@@H](O)[C@H](O)[C@H]1O (stereo not given in full)
1.1: normalised cell number [5, 20]
inactive: z-score [4] -1.33 | red/green cell ratio (normalised) [5] 0.91 | outcome [16] | outcome [12] | outcome [13] | outcome [14] | outcome [8] | outcome [18] | outcome [19] | remaining NAD [10] 10 nM | luciferase signal [11] 52 AU
1: normalised cell number [5, 21]

NCC(O)c1ccc(O)c(O)c1 (stereo not given)
1.45: normalised cell number [5, 21]
1.16: normalised cell number [5, 20]
inactive: period change [1] 0.075 h | inhibition [2] -3% | fluorescence ratio (interference) [3] 0.9 | red/green cell ratio (normalised) [5] 1.25 | outcome [9]

COc1nc(C)nc(Cl)c1NC1=NCCN1
inactive: period change [1] -0.08 h | inhibition [2] -4% | fluorescence ratio (interference) [3] 0.9 | z-score [4] -0.63 | remaining activity [6] 93.9% | outcome [12] | outcome [13] | outcome [7] | outcome [17] | outcome [14] | outcome [8] | outcome [19] | outcome [9]
active: AC50 [16] 23.5 µM

CCOC(=O)c1ccc(OC(=O)CCCCCN=C(N)N)cc1
inactive: z-score [4] -0.315 | remaining activity [6] 124% | outcome [16] | outcome [12] | outcome [13] | outcome [7] | outcome [17] | outcome [8] | outcome [18] | outcome [19]
